Molecules are shown by their SMILES. ± gives the standard deviation of the averaged measurements.

The assay deals with Caenorhabditis elegans N2 infected with Nematocida parisii ERTm1. Put plainly: progeny production relative to DMSO uninfected control; higher = more progeny despite microsporidia infection (inhibition of infection with low host toxicity). Particulars: infection time 6 days; 100 µM. The procedure, abridged:
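Wild-type C. elegans L1 larvae, synchronised by bleaching, were added at 100 per well to 96-well plates containing K-medium, E. coli OP50 and 15,000 N. parisii spores/μL, and compound was pinned in to 100 μM or 40 μM in 1% DMSO. The plates were shaken at 21°C for 6 days, after which worms were stained with Rose Bengal, scanned on a flatbed scanner and counted using WorMachine. Each compound and dose was run three times. Progeny production is expressed as a percentage of wells with vehicle but no spores, averaged over the replicates.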
`CN(C)CC(=O)Nc1ccc2[nH]c(=O)c3ccccc3c2c1` registered a progeny production of 14.1 ± 5%.
Under `Oc1cc(-c2cccc3ccccc23)[nH]n1` stands 18.4 ± 18%.
Under `O=C(N[C@H](Cc1cccc2ccccc12)C(=O)NCCc1c[nH]cn1)C1Cc2ccccc2C1` stands 17.2 ± 4.5%; under `Cc1cc(C2CCCCC2)n(O)c(=O)c1`, 33 ± 36%; under `Cc1[nH]c2ccccc2c1CC(=O)N[C@@H](Cc1ccccc1)C(=O)N(C)c1ccccc1`, 17.6 ± 9.7%.
The compound `Cc1ccc(C)c(OCCCCCCN2C[C@H](O)[C@@H](O)[C@H](O)[C@H]2CO)c1` gave a progeny production of 14.1 ± 11%.
Under `O=C(CCc1ccc2c(c1)OCO2)NCc1ccc(-c2ccccc2F)cc1` stands 14 ± 6.8%.
Under `N#Cc1cc([N+](=O)[O-])ccc1Oc1ccccc1Cl` stands 14.5 ± 8.1%.
Under `Oc1c(C(Nc2nc3ccccc3s2)c2ccc(OC(F)F)cc2)ccc2cccnc12` (centres undefined) stands 9.48 ± 12%; under `Cc1c(OCC(F)(F)F)ccnc1C[S+]([O-])c1nc2ccccc2[nH]1` (centres undefined), 11 ± 6.1%.
`Nc1nc(=O)c(Br)c(-c2ccccc2)[nH]1` displayed a progeny production of 9.38 ± 7.4%.
Under `O=C(O)C(Cc1c[nH]c2ccccc12)N1C(=O)c2ccccc2C1=O` (centres undefined) stands 9.79 ± 1.2%.
`COc1cc(C2C3=C(CC(C)(C)CC3=O)Nc3ccccc3N2C(C)=O)ccc1OCc1ccccc1` (centres undefined): the progeny production worked out at 15.1 ± 15%.
Under `Nc1ccc2oc(=O)ccc2c1I` stands 7.24 ± 3.6%.
Under `NCc1ccc(S(N)(=O)=O)cc1` stands 7.3 ± 1.6%.
Under `NC(=O)c1c(N)sc2c1CCCCC2` stands 8.33 ± 4.8%; under `O=c1cc(Nc2ccc3ccccc3c2)[nH]c(=O)[nH]1`, 8.48 ± 9.1%.
Turning to `O=[N+]([O-])/C(Br)=C/c1ccc(Br)o1`, the progeny production stood at 26.4 ± 9.5%.
Under `CCNC(=O)Nc1cc2c(-c3ccnc(C)c3)ccc(CNC(=O)OC)c2cn1` stands 17.2 ± 9.9%.

The record behind these values is the supplement of paper PMC10732440.
